# Assay results published in article PMC7862700, “An all-to-all approach to the identification of sequence-specific readers for epigenetic DNA modifications on cytosine”.
# How the values were obtained:
# Experiment in all cases: DAPPL (digital affinity profiling via proximity ligation, sequencing); 10 mM Tris-HCl pH 7.5, 50 mM NaCl, 1 mM DTT, 4% glycerol, room temperature, 30 min; GST-TFs on glutathione beads, 16-mer random dsDNA library, 0.1% formaldehyde crosslink after washing; high values mean tight binding
# Details in all cases: protein: recombinant; tags: N-terminal GST; dsDNA, one strand shown
# [1] = molecular target: T1, FLI1 (Homo sapiens, UniProt Q01543 1-452)
# T1 sequence: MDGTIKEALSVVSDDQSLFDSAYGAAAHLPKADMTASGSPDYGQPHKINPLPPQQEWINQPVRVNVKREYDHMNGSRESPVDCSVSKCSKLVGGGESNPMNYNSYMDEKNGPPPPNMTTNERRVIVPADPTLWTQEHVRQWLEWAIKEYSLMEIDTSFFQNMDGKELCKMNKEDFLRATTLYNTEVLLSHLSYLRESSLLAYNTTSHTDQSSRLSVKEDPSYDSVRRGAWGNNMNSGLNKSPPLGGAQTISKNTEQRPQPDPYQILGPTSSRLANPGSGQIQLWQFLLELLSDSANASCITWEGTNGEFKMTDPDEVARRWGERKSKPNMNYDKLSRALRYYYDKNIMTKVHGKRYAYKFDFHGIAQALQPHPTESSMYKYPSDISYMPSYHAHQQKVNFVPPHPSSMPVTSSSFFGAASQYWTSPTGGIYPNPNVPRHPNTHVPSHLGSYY
# In short: (§1)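 In yeast, human transcription factors were expressed with a GST fusion, then pulled down on glutathione beads and given DNA barcodes. Pooled with a tag-only sample, they were exposed to 200 nmole of a 16-mer random double-stranded DNA library (Tris/NaCl/DTT/glycerol buffer, room temperature, 30 min), washed, crosslinked with 0.1% formaldehyde, proximity-ligated using BsaI/T4 ligase for 1 h at 37 °C, PCR-amplified and read on an Illumina NextSeq500. Each hexamer's frequency of reads for a factor, divided by the matching frequency for the tag-only sample, gives the binding signal.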
# [2] = molecular target: T2, ELK1 (Homo sapiens, UniProt P19419 1-428)
# T2 sequence: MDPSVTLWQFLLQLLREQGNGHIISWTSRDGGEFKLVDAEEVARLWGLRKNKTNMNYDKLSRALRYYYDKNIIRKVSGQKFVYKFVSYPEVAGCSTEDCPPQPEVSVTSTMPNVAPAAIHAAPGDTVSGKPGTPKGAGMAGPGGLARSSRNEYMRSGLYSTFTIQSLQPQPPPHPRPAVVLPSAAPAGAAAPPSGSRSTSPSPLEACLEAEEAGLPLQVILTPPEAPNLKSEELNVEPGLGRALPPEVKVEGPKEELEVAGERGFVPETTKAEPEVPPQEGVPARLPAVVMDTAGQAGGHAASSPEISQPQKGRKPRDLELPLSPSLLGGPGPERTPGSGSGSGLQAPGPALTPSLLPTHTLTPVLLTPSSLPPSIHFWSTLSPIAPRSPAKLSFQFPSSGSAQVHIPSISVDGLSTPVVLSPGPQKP
# In short: as §1
# [3] = molecular target: T3, GABPA (Homo sapiens, UniProt Q06546 1-454)
# T3 sequence: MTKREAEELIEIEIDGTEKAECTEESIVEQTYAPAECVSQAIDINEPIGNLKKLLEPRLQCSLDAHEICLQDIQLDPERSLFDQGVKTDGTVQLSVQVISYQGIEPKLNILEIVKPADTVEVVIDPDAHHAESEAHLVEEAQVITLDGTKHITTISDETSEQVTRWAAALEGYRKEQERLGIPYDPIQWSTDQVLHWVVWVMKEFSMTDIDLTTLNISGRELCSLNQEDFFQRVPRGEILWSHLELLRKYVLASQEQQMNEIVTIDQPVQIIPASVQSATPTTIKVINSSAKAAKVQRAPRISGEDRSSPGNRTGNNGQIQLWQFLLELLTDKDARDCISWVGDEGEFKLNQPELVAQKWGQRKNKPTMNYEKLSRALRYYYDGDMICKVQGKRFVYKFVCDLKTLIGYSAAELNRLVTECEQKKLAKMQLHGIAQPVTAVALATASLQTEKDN
# In short: as §1
# [4] = molecular target: T4, ERG (Homo sapiens, UniProt P11308 1-479)
# T4 sequence: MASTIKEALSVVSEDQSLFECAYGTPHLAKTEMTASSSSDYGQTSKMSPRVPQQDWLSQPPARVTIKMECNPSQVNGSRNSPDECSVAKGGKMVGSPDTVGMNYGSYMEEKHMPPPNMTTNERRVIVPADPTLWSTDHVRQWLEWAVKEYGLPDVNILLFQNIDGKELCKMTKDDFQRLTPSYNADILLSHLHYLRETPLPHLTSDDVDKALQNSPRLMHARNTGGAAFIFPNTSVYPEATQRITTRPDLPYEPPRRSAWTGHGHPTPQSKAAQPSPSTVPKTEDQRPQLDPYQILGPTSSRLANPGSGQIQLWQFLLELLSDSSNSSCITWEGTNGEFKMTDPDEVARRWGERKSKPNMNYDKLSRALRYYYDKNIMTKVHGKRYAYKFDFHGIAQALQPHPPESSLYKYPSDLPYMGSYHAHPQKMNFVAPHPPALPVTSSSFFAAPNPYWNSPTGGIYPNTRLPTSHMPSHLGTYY
# In short: as §1
# [5] = molecular target: ELF1 (Homo sapiens, UniProt P32519 1-619)
# ELF1, sequence (P32519 whole entry): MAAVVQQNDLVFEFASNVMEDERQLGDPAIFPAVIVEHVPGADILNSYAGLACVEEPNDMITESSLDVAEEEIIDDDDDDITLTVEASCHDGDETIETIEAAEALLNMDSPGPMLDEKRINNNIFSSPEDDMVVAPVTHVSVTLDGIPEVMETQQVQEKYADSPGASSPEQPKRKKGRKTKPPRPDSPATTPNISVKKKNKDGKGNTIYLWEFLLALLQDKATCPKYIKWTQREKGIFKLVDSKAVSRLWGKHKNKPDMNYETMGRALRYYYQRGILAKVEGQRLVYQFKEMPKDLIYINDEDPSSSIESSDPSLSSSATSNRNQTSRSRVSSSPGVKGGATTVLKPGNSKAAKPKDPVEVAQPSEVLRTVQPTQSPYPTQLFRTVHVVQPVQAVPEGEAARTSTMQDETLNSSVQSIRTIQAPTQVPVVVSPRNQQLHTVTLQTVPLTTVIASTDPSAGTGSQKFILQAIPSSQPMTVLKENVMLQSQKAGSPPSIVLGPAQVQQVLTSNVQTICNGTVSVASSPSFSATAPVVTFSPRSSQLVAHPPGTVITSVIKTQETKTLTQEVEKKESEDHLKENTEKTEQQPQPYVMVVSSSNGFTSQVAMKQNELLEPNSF
# In short: as §1
# [6] = molecular target: SPI1 (Homo sapiens, UniProt P17947 1-270)
# In short: as §1
# [7] = molecular target: T5, ELK3 (Homo sapiens, UniProt P41970 1-407)
# T5 sequence: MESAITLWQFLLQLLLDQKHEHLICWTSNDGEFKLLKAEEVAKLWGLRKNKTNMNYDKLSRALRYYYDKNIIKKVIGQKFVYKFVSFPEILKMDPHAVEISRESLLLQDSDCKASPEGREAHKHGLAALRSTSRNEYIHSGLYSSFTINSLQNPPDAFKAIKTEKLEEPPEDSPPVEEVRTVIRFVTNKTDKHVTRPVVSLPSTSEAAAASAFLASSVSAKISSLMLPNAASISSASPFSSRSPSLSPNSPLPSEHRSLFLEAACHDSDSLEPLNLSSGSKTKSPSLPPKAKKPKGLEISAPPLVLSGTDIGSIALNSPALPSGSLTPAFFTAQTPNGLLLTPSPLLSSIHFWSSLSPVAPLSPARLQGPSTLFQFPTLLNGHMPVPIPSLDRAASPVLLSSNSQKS
# In short: as §1
# [8] = molecular target: T6, FEV (Homo sapiens, UniProt Q99581 1-238)
# T6 sequence: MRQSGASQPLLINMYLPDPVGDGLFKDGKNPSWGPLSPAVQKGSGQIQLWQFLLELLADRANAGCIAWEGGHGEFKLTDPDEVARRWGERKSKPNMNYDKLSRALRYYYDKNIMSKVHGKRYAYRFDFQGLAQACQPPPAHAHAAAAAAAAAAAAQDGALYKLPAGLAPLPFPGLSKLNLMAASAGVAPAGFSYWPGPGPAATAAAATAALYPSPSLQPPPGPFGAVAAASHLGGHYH
# In short: as §1
# [9] = molecular target: ELF4 (Homo sapiens, UniProt Q99607 1-663)
# ELF4, sequence (Q99607 whole entry): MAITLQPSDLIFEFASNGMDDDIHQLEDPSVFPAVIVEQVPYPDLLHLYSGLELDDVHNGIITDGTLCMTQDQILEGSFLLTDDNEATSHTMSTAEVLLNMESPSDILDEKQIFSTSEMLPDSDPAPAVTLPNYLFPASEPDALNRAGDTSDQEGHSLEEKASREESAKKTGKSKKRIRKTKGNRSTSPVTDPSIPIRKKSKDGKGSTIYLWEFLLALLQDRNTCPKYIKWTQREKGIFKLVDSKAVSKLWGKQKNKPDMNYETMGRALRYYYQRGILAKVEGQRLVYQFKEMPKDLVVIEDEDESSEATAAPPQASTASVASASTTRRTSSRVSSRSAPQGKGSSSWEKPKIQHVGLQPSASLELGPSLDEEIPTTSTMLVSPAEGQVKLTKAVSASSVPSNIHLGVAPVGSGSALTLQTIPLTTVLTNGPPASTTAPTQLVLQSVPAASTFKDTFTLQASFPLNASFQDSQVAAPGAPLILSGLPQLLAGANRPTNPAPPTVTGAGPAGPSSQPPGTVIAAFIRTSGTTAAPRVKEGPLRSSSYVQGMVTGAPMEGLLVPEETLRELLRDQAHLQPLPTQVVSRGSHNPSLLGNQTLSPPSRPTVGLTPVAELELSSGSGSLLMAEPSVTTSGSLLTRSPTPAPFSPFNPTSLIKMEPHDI
# In short: as §1
# [10] = molecular target: T7, ELK4 (Homo sapiens, UniProt P28324-2 1-405)
# T7 sequence: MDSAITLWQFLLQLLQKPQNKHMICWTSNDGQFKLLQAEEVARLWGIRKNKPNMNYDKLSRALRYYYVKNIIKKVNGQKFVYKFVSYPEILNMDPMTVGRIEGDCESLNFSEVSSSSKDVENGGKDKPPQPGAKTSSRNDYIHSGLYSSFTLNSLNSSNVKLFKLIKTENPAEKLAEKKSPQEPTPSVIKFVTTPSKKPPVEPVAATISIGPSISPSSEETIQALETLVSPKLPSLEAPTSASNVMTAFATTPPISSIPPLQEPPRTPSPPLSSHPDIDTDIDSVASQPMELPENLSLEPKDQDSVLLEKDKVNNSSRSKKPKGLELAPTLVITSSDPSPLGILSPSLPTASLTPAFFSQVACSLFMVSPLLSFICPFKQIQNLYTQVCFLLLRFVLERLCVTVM
# In short: as §1
# [11] = molecular target: T8, ETV2 (Homo sapiens, UniProt O00321 1-342)
# T8 sequence: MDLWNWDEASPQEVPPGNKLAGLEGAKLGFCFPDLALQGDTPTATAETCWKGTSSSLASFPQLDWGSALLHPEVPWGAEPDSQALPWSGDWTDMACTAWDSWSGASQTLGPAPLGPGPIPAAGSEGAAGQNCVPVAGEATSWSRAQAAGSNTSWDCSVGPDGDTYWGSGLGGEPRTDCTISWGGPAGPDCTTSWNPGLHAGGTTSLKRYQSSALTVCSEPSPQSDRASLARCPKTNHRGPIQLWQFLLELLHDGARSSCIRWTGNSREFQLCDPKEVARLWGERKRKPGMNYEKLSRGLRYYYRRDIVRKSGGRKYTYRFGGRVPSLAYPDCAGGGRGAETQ
# In short: as §1
# [12] = molecular target: T9, ETV3L (Homo sapiens, UniProt Q6ZN32 1-361)
# T9 sequence: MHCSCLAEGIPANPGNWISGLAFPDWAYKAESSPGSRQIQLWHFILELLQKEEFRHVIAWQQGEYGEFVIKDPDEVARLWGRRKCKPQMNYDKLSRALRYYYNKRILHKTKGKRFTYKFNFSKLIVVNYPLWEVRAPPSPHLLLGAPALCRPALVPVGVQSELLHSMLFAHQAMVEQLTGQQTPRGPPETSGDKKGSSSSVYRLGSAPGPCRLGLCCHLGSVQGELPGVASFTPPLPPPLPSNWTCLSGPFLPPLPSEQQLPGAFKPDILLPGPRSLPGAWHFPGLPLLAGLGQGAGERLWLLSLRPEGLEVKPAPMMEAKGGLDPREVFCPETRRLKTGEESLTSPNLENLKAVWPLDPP
# In short: as §1
# [13] = molecular target: T10, SPDEF (Homo sapiens, UniProt O95238 1-335)
# T10 sequence: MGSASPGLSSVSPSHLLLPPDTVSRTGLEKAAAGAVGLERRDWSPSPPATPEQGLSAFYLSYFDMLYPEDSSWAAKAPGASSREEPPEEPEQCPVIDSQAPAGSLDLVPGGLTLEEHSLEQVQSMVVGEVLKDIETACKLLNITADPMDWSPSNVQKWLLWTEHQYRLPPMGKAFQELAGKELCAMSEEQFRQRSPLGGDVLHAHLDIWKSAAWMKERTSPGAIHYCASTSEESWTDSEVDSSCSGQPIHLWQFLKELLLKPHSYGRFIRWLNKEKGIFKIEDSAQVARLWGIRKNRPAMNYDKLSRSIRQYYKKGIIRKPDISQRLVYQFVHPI
# In short: as §1
# [14] = molecular target: T11, ETV7 (Homo sapiens, UniProt Q9Y603 1-341)
# T11 sequence: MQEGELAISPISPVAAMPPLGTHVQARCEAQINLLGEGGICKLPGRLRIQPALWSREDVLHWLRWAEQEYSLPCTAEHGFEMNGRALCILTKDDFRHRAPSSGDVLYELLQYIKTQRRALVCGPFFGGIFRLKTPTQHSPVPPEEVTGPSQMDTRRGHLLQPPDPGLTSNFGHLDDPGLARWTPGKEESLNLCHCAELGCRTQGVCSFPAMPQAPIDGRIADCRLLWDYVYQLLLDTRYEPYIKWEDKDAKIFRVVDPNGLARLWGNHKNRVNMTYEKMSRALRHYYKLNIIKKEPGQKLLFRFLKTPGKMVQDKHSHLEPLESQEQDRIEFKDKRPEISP
# In short: as §1
# [15] = molecular target: T12, ETV3 (Homo sapiens, UniProt P41162-2 1-143)
# T12 sequence: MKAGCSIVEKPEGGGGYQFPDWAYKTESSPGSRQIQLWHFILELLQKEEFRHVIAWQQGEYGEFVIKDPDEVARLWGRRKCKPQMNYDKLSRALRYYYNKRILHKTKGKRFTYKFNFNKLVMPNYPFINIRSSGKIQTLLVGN
# In short: as §1
# [16] = molecular target: ETV6 (Homo sapiens, UniProt P41212 1-452)
# ETV6, sequence (P41212 whole entry): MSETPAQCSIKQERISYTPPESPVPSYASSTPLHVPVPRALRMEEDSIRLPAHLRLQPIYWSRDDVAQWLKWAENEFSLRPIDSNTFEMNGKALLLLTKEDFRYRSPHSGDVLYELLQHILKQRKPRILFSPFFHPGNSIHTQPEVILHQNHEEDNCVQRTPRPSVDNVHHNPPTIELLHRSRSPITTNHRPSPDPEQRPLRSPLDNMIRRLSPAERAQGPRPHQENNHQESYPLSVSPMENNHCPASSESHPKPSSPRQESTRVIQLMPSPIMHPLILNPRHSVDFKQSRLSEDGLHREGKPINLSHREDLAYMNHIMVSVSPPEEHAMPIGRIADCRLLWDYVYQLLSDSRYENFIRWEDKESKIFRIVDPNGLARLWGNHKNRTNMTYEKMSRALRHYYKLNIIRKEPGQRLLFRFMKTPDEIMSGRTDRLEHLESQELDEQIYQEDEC
# In short: as §1
sequence,measurement,setting,value
CGCGGC,binding signal,[1],"1.1 fold enrichment (6-mer frequency, TF over GST control)"
same,binding signal,[2],"1.08 fold enrichment (6-mer frequency, TF over GST control)"
same,binding signal,[3],"1.15 fold enrichment (6-mer frequency, TF over GST control)"
same,binding signal,[4],"1.05 fold enrichment (6-mer frequency, TF over GST control)"
same,binding signal,[5],"1.04 fold enrichment (6-mer frequency, TF over GST control)"
same,binding signal,[6],"1.05 fold enrichment (6-mer frequency, TF over GST control)"
same,binding signal,[7],"1 fold enrichment (6-mer frequency, TF over GST control)"
same,binding signal,[8],"1.06 fold enrichment (6-mer frequency, TF over GST control)"
same,binding signal,[9],"1.15 fold enrichment (6-mer frequency, TF over GST control)"
same,binding signal,[10],"1.12 fold enrichment (6-mer frequency, TF over GST control)"
same,binding signal,[11],"1.01 fold enrichment (6-mer frequency, TF over GST control)"
same,binding signal,[12],"1.01 fold enrichment (6-mer frequency, TF over GST control)"
same,binding signal,[13],"1.04 fold enrichment (6-mer frequency, TF over GST control)"
same,binding signal,[14],"1.03 fold enrichment (6-mer frequency, TF over GST control)"
same,binding signal,[15],"1.04 fold enrichment (6-mer frequency, TF over GST control)"
same,binding signal,[16],"1.15 fold enrichment (6-mer frequency, TF over GST control)"
